We go through 10 compounds from the supplement of paper PMC10981050.

What is called cell viability is a read-out of living cells in per cent, often relative to untreated cells.

Where “and” joins values, the source holds several entries; their conditions need not be identical. Equal entries are not always repeated. Structures can show the parent of a compound that is named as a salt.

Common to all, as to assay: cell viability relative to vehicle control; higher = less cytotoxic
Settings in all cases: 10 µM

The test system of one experiment is K562. The gist of the method: (§1)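 CRISPR-edited SRSF2 P95 mutant and isogenic wild-type clones of four leukaemia lines were screened against Selleck bioactive, kinase and epigenetic probe libraries, with identity-inconsistent compounds removed. Compounds were acoustically dispensed into 384-well plates at a single 10 µM dose, with 2000 cells in 50 µL medium per well. After 48 h, supernatant was removed and CellTiter-Glo luminescence was read. Viability was expressed as percent of the on-plate DMSO vehicle control, analysed in Genedata Screener.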

The next experiment concerns MARIMO. The gist of the method: as §1
The next experiment concerns MOLM14. In outline: as §1
Another experiment deals with OCI-AML2. In outline:
as §1

With `CCc1cnn2c(NCc3ccc[n+]([O-])c3)cc(N3CCCC[C@H]3CCO)nc12`, the cell viability in the experiment on K562 (SRSF2 genotype: SRSF2 P95H/wt) was 8.67% and 18.9%; in the experiment on K562 (SRSF2 genotype: SRSF2 wt/wt), 13.1%; in the experiment on MARIMO (SRSF2 genotype: SRSF2 P95H/wt) it was 10.8%; in the experiment on MARIMO (SRSF2 genotype: SRSF2 wt/wt), 4.43%; in the experiment on MOLM14 (SRSF2 genotype: SRSF2 P95H/wt), 2.65%; with MOLM14 (SRSF2 genotype: SRSF2 wt/wt), 0.52%. In addition, the cell viability amounted to 5.12% with OCI-AML2 (SRSF2 genotype: P95H/wt) and 17.9% in the experiment with OCI-AML2 (SRSF2 genotype: wt/wt).

For `COC(=O)[C@@H]1[C@H]2C[C@H]3c4[nH]c5ccccc5c4CCN3C[C@@H]2CC[C@@H]1O` [Yohimbine hydrochloride (Antagonil)], the cell viability is 103% and 98.2% in the experiment on K562 (SRSF2 genotype: SRSF2 P95H/wt); 96.5% in the experiment on K562 (SRSF2 genotype: SRSF2 wt/wt); 95.8% in the experiment with MARIMO (SRSF2 genotype: SRSF2 P95H/wt); 103% in the experiment on MARIMO (SRSF2 genotype: SRSF2 wt/wt); 95% with MOLM14 (SRSF2 genotype: SRSF2 P95H/wt); 102% with MOLM14 (SRSF2 genotype: SRSF2 wt/wt). Moreover, the cell viability in the experiment on OCI-AML2 (SRSF2 genotype: P95H/wt) is 94.9%; in the experiment on OCI-AML2 (SRSF2 genotype: wt/wt) it was 96.1%.

For `C=C1CCC[C@]2(C)C[C@]3(O)OC(=O)C(C)=C3C[C@@H]12` [Atractylenolide III], the cell viability with K562 (SRSF2 genotype: SRSF2 P95H/wt) was 105% and 101%; in the experiment on K562 (SRSF2 genotype: SRSF2 wt/wt) it was 99.3%; in the experiment with MARIMO (SRSF2 genotype: SRSF2 P95H/wt), 101%; with MARIMO (SRSF2 genotype: SRSF2 wt/wt), 102%; in the experiment with MOLM14 (SRSF2 genotype: SRSF2 P95H/wt) it was 102%; in the experiment on MOLM14 (SRSF2 genotype: SRSF2 wt/wt), 99%. The cell viability is 94.9% in the experiment with OCI-AML2 (SRSF2 genotype: P95H/wt) and 106% with OCI-AML2 (SRSF2 genotype: wt/wt).

Consider `C[C@H]1[C@H](NC(=O)/C(=N\OC(C)(C)C(=O)O)c2csc(N)n2)C(=O)N1S(=O)(=O)O` [Aztreonam (Azactam, Cayston)], for which the cell viability with K562 (SRSF2 genotype: SRSF2 P95H/wt) was 106% and 99.5%; with K562 (SRSF2 genotype: SRSF2 wt/wt), 109%; in the experiment on MARIMO (SRSF2 genotype: SRSF2 P95H/wt), 96.8%; in the experiment with MARIMO (SRSF2 genotype: SRSF2 wt/wt) it was 112%; in the experiment on MOLM14 (SRSF2 genotype: SRSF2 P95H/wt), 103%; in the experiment with MOLM14 (SRSF2 genotype: SRSF2 wt/wt) it was 108%. The cell viability amounted to 98.4% with OCI-AML2 (SRSF2 genotype: P95H/wt) and 104% in the experiment on OCI-AML2 (SRSF2 genotype: wt/wt).

Take `O=C(O)COc1nn(Cc2ccccc2)c2ccccc12` [Bendazac]: the cell viability is 103% and 104% in the experiment on K562 (SRSF2 genotype: SRSF2 P95H/wt); 108% in the experiment with K562 (SRSF2 genotype: SRSF2 wt/wt); 106% in the experiment with MARIMO (SRSF2 genotype: SRSF2 P95H/wt); 111% with MARIMO (SRSF2 genotype: SRSF2 wt/wt); 103% in the experiment on MOLM14 (SRSF2 genotype: SRSF2 P95H/wt); 106% with MOLM14 (SRSF2 genotype: SRSF2 wt/wt). Also, the cell viability in the experiment with OCI-AML2 (SRSF2 genotype: P95H/wt) worked out at 111%; in the experiment on OCI-AML2 (SRSF2 genotype: wt/wt) it was 115%.

Take `Nc1ccc(S(=O)(=O)Nc2nccs2)cc1` [Sulfathiazole]: the cell viability with K562 (SRSF2 genotype: SRSF2 P95H/wt) was 104% and 98.6%; in the experiment with K562 (SRSF2 genotype: SRSF2 wt/wt), 95.4%; with MARIMO (SRSF2 genotype: SRSF2 P95H/wt) it was 95.8%; in the experiment with MARIMO (SRSF2 genotype: SRSF2 wt/wt) it was 107%; in the experiment with MOLM14 (SRSF2 genotype: SRSF2 P95H/wt), 103%; in the experiment with MOLM14 (SRSF2 genotype: SRSF2 wt/wt), 102%. The cell viability with OCI-AML2 (SRSF2 genotype: P95H/wt) is 96%; with OCI-AML2 (SRSF2 genotype: wt/wt), 105%.

On to `CCc1ccc(CCOc2ccc(CC3SC(=O)NC3=O)cc2)nc1` (stereo not given) [Pioglitazone (Actos)], for which the cell viability is 98.5% and 116% in the experiment with K562 (SRSF2 genotype: SRSF2 P95H/wt); 109% in the experiment with K562 (SRSF2 genotype: SRSF2 wt/wt); 104% with MARIMO (SRSF2 genotype: SRSF2 P95H/wt); 103% in the experiment with MARIMO (SRSF2 genotype: SRSF2 wt/wt); 102% with MOLM14 (SRSF2 genotype: SRSF2 P95H/wt); 108% in the experiment on MOLM14 (SRSF2 genotype: SRSF2 wt/wt). The cell viability was 111% in the experiment with OCI-AML2 (SRSF2 genotype: P95H/wt) and 103% in the experiment on OCI-AML2 (SRSF2 genotype: wt/wt).

In the case of `C[C@@H]1C[C@H]2[C@@H]3CCC4=CC(=O)C=C[C@]4(C)[C@@]3(Cl)[C@@H](O)C[C@]2(C)[C@@]1(OC(=O)c1ccco1)C(=O)CCl` [Mometasone furoate], the cell viability with K562 (SRSF2 genotype: SRSF2 P95H/wt) is 91.2% and 98.8%; in the experiment on K562 (SRSF2 genotype: SRSF2 wt/wt), 92.2%; with MARIMO (SRSF2 genotype: SRSF2 P95H/wt), 87.8%; in the experiment with MARIMO (SRSF2 genotype: SRSF2 wt/wt), 103%; in the experiment with MOLM14 (SRSF2 genotype: SRSF2 P95H/wt) it was 82.7%; in the experiment on MOLM14 (SRSF2 genotype: SRSF2 wt/wt) it was 79%. Also, the values for the cell viability in the experiment on OCI-AML2 (SRSF2 genotype: P95H/wt) and with OCI-AML2 (SRSF2 genotype: wt/wt) were 113% and 118%, respectively.

For the compound `CN(C)CCCN1c2ccccc2Sc2ccc(Cl)cc21` [Chlorpromazine HCl], the cell viability in the experiment with K562 (SRSF2 genotype: SRSF2 P95H/wt) is 75.5% and 73.7%; in the experiment with K562 (SRSF2 genotype: SRSF2 wt/wt), 65.6%; with MARIMO (SRSF2 genotype: SRSF2 P95H/wt), 40.4%; in the experiment with MARIMO (SRSF2 genotype: SRSF2 wt/wt), 44.1%; in the experiment with MOLM14 (SRSF2 genotype: SRSF2 P95H/wt), 40.7%; in the experiment on MOLM14 (SRSF2 genotype: SRSF2 wt/wt) it was 43.7%. Also, the cell viability was 25.3% in the experiment on OCI-AML2 (SRSF2 genotype: P95H/wt) and 28.6% in the experiment on OCI-AML2 (SRSF2 genotype: wt/wt).

In the case of `C[C@@H]1COCCN1c1cc(-c2ccnn2C)c2ccnc(-c3ccn[nH]3)c2n1`, the cell viability with K562 (SRSF2 genotype: SRSF2 P95H/wt) was 8.97% and 14.2%; with K562 (SRSF2 genotype: SRSF2 wt/wt), 10.6%; in the experiment with MARIMO (SRSF2 genotype: SRSF2 P95H/wt), 17.3%; with MARIMO (SRSF2 genotype: SRSF2 wt/wt), 26.6%; in the experiment on MOLM14 (SRSF2 genotype: SRSF2 P95H/wt), 19.1%; in the experiment on MOLM14 (SRSF2 genotype: SRSF2 wt/wt) it was 9.25%. Further, the cell viability in the experiment with OCI-AML2 (SRSF2 genotype: P95H/wt) came to 15%; in the experiment on OCI-AML2 (SRSF2 genotype: wt/wt) it was 17.1%.
